Inconclusive results are not listed. Activity calls are given as the source filed them. The call rests on the fitted dose curve; in most records, active means well fitted inhibition curve with a large enough effect; inconclusive means small, poorly fitted or top-dose-only effect; inactive means flat fitted curve, though single readings scatter.
Key:
Assay in all cases: qHTS profiling for inhibitors of Plasmodium falciparum proliferation (AID 504749); further: nearly all actives have a fitted effect of over 60% in size
Conditions in all cases: P. falciparum in erythrocytes, SYBR Green DNA, 72 h; series mostly up to 28.7 µM
[1] = test system: ATS95
In short: (§1)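 In a 72 h erythrocytic culture (37 C, humidified, 5% CO2) at 2.5% hematocrit and 0.3% starting parasitemia, compounds were tested; SYBR Green I in detergent lysis buffer stained parasite DNA overnight.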

[2] = test system: C2A
In short: as §1

[3] = test system: CP185
In short: as §1

[4] = test system: CP191
In short: as §1

[5] = test system: CP192
In short: as §1

[6] = test system: CP194
In short: as §1

[7] = test system: CP201
In short: as §1

[8] = test system: CP203
In short: as §1

[9] = test system: CP211
In short: as §1

[10] = test system: CP215
In short: as §1

[11] = test system: CP217
In short: as §1

[12] = test system: CP237
In short: as §1

[13] = test system: CP238
In short: as §1

[14] = test system: CP247
In short: as §1

[15] = test system: CP250
In short: as §1

[16] = test system: CP252
In short: as §1

[17] = test system: CP256
In short: as §1

[18] = test system: CP260
In short: as §1

[19] = test system: CP262
In short: as §1

[20] = test system: CP265
In short: as §1

Measured: Potency

NCc1cccnc1
inactive: all assays above

OC(c1ccccc1)(c1ccccc1)C1CCNCC1
inactive: all assays above

c1ccc2nc(N3CCNCC3)ccc2c1
inactive: all assays above

Oc1c(Br)cc(Br)cc1Br
inactive: all assays above

Cc1ncc2n1-c1ccc(Cl)cc1C(c1ccccc1F)=NC2
inactive: all assays above

COP(=O)(OC)C(O)C(Cl)(Cl)Cl (stereo not given)
inactive: all assays above

CC(C)C(Br)C(=O)NC(N)=O (stereo not given)
inactive: all assays above

CC(C)(C)OC(=O)c1ncn2c1[C@@H]1CCCN1C(=O)c1c(Br)cccc1-2
inactive: all assays above

CCC1(CC)C(=O)NC(=O)NC1=O
inactive: all assays above

CCN(Cc1ccc(Cl)nc1)/C(=C/[N+](=O)[O-])NC
inactive: all assays above

CCCCCCCCC(=O)NCc1ccc(O)c(OC)c1
inactive: all assays above

Source: PubChem BioAssay (NCATS)
